Screening results: PubChem, several laboratories
PTK2B oligo ant: antagonists of Pyk2 self-association, primary screen, Q293 cells, FERM NanoBiT luminescence, HTS | Protein-tyrosine kinase 2-beta (Homo sapiens), Q14289 | stronger effect = lower value | z-score (the deposit names both 25 µM and 10 µM) | actives 0.83% (n = 99,000) | AID 1347419, 2020;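 active = Z-score of -3 or lower, scaled per plate to the spread of control and sample wells; inactive = z-score above -3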;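 also: negative z-score means lost luminescence so less FERM oligomerization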
LYP act: LYP phosphatase activators, primary screen, biochemical, DiFMUP fluorescence, 2 µM; recombinant LYP; 0 = plate median, 100 = signal doubled; activation, % at 2 µM; actives 0.11% (n = 96,000); AID 697, 2007;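 active = activation at 2 µM above a set limit, the mean plus 5 SD, cut at about 37% in these data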
PLK1 kinase inh: human PLK1 kinase inhibitors, primary screen, biochemical, TR-FRET | recombinant PLK1 kinase, TR-FRET peptide phosphorylation | inhibition, % at 10 µM | actives 0.53% (n = 97,000) | AID 619, 2007;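 active = inhibition of 50% or more in the single-concentration screen; inactive = inhibition below 50%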;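 also: 0% = DMSO max control and 100% = H-89 dihydrochloride min control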
Target sequence (P53350 whole entry, looked up): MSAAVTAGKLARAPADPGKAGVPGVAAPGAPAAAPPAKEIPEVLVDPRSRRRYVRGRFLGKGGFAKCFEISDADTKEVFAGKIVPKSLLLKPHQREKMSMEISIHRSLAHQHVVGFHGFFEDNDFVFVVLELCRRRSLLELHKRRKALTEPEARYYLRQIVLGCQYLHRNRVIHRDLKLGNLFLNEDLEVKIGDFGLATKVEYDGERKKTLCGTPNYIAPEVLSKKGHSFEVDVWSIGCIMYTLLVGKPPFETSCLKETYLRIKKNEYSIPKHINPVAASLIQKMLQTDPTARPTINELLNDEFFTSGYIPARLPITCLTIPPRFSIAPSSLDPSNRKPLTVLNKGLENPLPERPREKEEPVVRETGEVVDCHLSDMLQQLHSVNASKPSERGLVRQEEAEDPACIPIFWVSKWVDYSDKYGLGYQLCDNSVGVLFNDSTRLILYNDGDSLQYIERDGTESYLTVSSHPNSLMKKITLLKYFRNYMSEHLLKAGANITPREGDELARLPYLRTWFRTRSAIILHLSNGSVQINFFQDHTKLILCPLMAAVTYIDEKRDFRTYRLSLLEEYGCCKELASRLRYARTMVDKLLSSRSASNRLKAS
LYP inh 2: PTPN22 phosphatase inhibitors, primary screen, biochemical, DiFMUP fluorescence, 2 µM. Tyrosine-protein phosphatase non-receptor type 22 (Homo sapiens), Q9Y2R2. recombinant LYP catalytic domain. inhibition, % at 2 µM. actives 0.21% (n = 96,000). AID 640, 2007;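 active = inhibition at 2 µM at or above a set limit, the screen mean plus 3 SD, cut at about 24% in these data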;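 also: 0% = DMSO with enzyme and 100% = enzyme fully blocked by orthovanadate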
Plk1 PBD FP: Plk1 polo box domain binding inhibitors, primary screen, biochemical, fluorescence polarization; Plk1 PBD phosphopeptide binding; inhibition, %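 (tested at about 20 µM)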; actives 0.13% (n = 97,000); AID 693, 2007; in the data active = inhibition above about 34%, passing the limit was not always enough
* = called active by the depositor; / = no result given. Compounds with a hit are over-represented: about 1.7% of the library has one in this group of screens.

SMILES | PTK2B oligo ant | LYP act | PLK1 kinase inh | LYP inh 2 | Plk1 PBD FP
Cc1csc(NC(=O)CSc2nc(C(C)C)nc3c2c(=O)n(C)c(=O)n3C)n1 | / | / | 66.5* | / | 11.6
Cc1sc(NC(=O)c2ccco2)c(CN2CCC(C)CC2)c1C | -0.46 | 5.9 | -7.4 | -3.0 | -19.7
CCc1ccc2nc(SCC(=O)N3CCCCC3)c(C#N)cc2c1 | -1.63 | -6.7 | -13.5 | 5.5 | -18.2
Cc1cc(C)c(S(=O)(=O)c2ccccc2)c(Cl)n1 | 0.15 | 1.9 | 63.9* | 1.4 | 8.9
Cc1sc2nc(CN(Cc3ccccc3)C(=O)NC3CCCCC3)[nH]c(=O)c2c1C | -3.01* | 7.9 | 50.3* | -7.3 | -9.3
CCCNc1cc(=O)n(C)c(=O)n1C | 0.36 | -25.9 | -2.3 | 25.4* | 11.1
CC[C@@H](C(=O)n1nc(C)cc1C)[C@H](NS(=O)(=O)c1ccc(C)cc1)c1ccccc1 | -0.71 | 8.9 | -18.2 | -13.6 | 10.8
CCOC(=O)N1CCN(C(=O)CS(=O)Cc2nc(-c3ccc(C)cc3)oc2C)CC1 (stereo not given) | / | -12.9 | -12.6 | 10.4 | 3.9
CCC(Oc1ccccc1)C(=O)Nc1ccccn1 (stereo not given) | 0.36 | -3.4 | -5.9 | 3.6 | 10.4
O=C1c2[nH]nc(-c3ccccc3O)c2C(c2ccccc2)N1Cc1ccco1 (stereo not given) | -1.58 | -5.8 | -10.2 | 4.8 | 5.7
O=C(CSc1nnc(C2CC2)n1-c1ccccc1)NCCc1ccccc1 | -0.3 | -6.3 | -15.2 | 5.9 | -21.0
COc1ccc(-c2cnc(SCC(=O)Nc3ccc4c(c3)OCO4)n2Cc2ccco2)cc1 | -2.07 | -3.7 | -2.6 | 4.3 | 14.7
O=c1[nH]c(=O)n(Cc2ccco2)c2c1C(C(F)(F)F)(C(F)(F)F)N=C(C1CCCCC1)N2 | -1.43 | 5.3 | -16.0 | -2.5 | -4.0
CCOc1nc(NCCc2ccc(OC)c(OC)c2)nc(N2CCN(c3ccc(OC)cc3)CC2)n1 | 0.06 | -19.2 | 2.8 | 17.1 | -2.5
CCCCn1cnc2cc(NCc3ccncc3)ccc21 | -0.62 | -4.1 | 1.4 | 3.2 | 6.9
COCCCN1C(=O)c2[nH]nc(-c3ccccc3O)c2C1c1cccc(Cl)c1 (stereo not given) | -3.01* | 6.6 | -9.9 | -5.3 | -2.6
N#CC1=C2Nc3ccccc3N2C(=O)NC1(c1ccccc1)C(F)(F)F (stereo not given) | -3.07* | 4.3 | -8.6 | -2.4 | 14.8
CCOC(=O)c1cnc2ccc(C)cc2c1Nc1ccc(N2CCOCC2)cc1 | -3.05* | -12.8 | -12.2 | 16.7 | -13.2
CCn1c2ccccc2c2nnc(SCCCn3c(=O)[nH]c4ccccc43)nc21 | -3.47* | -10.4 | -9.1 | 10.9 | 11.3
Cc1nn(C/C(C#N)=N\O)c(C)[n+]1N | 0.36 | -3.8 | -4.3 | 0.8 | -8.4
CCOc1ccccc1C1CC(=O)NC(SCC(=O)Nc2nccs2)=C1C#N (stereo not given) | 0.3 | 2.5 | 0.0 | -5.1 | -26.4
C=C(C)COc1ccc(-c2[nH]ncc2Oc2ccccc2OC)c(O)c1 | -3.62* | 4.3 | -14.5 | -4.9 | -15.8
Cc1cc(C)cc(OCC(=O)Nc2cccc(-c3nnc(-c4ccco4)o3)c2)c1 | -3.86* | -8.7 | -2.6 | 6.0 | 11.4
C=CCn1c(=O)/c(=C/c2ccc(Cl)cc2)s/c1=C(/C#N)c1nnc2n1CCCCC2 | -1.97 | -0.4 | -3.8 | -1.7 | -4.1
CCn1c(SCC(=O)Nc2nc3ccc(C)cc3s2)nc2c(c1=O)SC(C)C2 (stereo not given) | -3.56* | -6.0 | -10.5 | 3.0 | -9.3
SMILES | PTK2B oligo ant | LYP act | PLK1 kinase inh | LYP inh 2 | Plk1 PBD FP
Cn1c(SCC(=O)N2CCN(c3ccccc3)CC2)nnc1-c1c[nH]c2ccccc12 | / | / | 67.0* | / | 15.1
O=S(=O)(CCSc1nc2ccccc2o1)c1nc2ccccc2s1 | -3.12* | -4.5 | -3.8 | 1.6 | -14.6
Cc1sc2ncn(C(C)C(=O)OC3CCCCC3)c(=O)c2c1C (stereo not given) | -0.93 | -2.4 | -9.7 | -1.8 | -11.5
O=C(CSc1nnc(-c2cccs2)n1-c1cccc(Cl)c1)c1cccc2c1OCCO2 | -3.15* | -23.7 | -25.4 | 24.6* | 13.0
COc1ccc(CN2C(=O)C(O)(CC(=O)c3ccc4c(c3)OCO4)c3ccccc32)cc1OC (stereo not given) | 0.42 | -7.7 | 2.9 | 5.3 | 29.1
COc1ccc(-c2oc(/N=C/N3CCOCC3)c(C#N)c2-c2ccc(OC)cc2)cc1 | -3.57* | -7.9 | -9.2 | 5.6 | -8.1
